Test results as given in PubChem BioAssay (EPA / NIEHS).
Results filed as inconclusive are left out. Calls of active or inactive are those of the source. Rule for the calls, unless noted: active = hit-call score of the fitted dose curve at least 0.9, where 1 is the maximum; inactive = score below 0.9.

Experiments:
[1] = biological target: Estrogen receptor (Homo sapiens) (UniProt P03372); test: CCTE_Deisenroth_AIME_384WELL_LUC_Active: CCTE's 384-well Estrogen Receptor Transactivation Assay with AIME metabolic competence (ERTA luciferase; metabolism positive), Deisenroth Lab (AID 2284030; active = hit-call score of the fitted dose curve at least 0.9, where 1 is the maximum)
Sequence of Estrogen receptor (Homo sapiens) (P03372 whole entry, looked up): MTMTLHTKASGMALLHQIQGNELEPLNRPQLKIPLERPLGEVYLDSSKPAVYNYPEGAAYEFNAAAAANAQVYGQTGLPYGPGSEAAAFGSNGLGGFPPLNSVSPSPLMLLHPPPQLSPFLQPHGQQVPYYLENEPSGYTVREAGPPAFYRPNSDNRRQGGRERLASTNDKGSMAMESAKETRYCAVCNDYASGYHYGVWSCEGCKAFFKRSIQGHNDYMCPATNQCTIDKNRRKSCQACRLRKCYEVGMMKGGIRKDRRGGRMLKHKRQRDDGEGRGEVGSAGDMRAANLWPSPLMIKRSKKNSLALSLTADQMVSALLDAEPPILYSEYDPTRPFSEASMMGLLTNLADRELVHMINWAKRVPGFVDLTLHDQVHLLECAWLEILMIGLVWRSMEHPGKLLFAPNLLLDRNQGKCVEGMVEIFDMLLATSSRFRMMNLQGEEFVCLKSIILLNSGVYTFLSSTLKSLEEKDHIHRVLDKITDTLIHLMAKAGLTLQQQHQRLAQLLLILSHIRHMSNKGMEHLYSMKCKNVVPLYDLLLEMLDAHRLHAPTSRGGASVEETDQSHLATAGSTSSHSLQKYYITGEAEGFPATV
Experimental: CCTE_Deisenroth_AIME_384WELL (AIME metabolism assay) is a cell-based, single-readout assay that uses VM7Luc4E2, a human mammary gland/breast cell line, with measurements taken at 24 hour after chemical dosing in a 384-well plate.CCTE_Deisenroth_AIME_384WELL_LUC_Active is one of four assay components measured or calculated from the CCTE_Deisenroth_AIME_384WELL assay. It is designed to make measurements of luciferase induction, a form of inducible reporter, as detected with bioluminescence signals by luciferase-coupled ATP quantitation technology.CCTE_Deisenroth_AIME_384WELL_LUC_Active is a component of the CCTE_Deisenroth_AIME_384WELL assay that measures the effect of retroftting the VM7Luc ERTA assay with the Alginate Immobolization of Metabolic Enzymes (AIME) metabolism method. AIME is optimized to impart phase I hepatic metabolism using phenobarbital/beta-naphthoflavone induced hepatic S9 from male Sprague Dawley rats. Parent chemicals are incubated for 2 hours in the AIME assay prior to transfer to the VM7Luc ERTA assay plate. […] This endpoint evaluates reporter induction in metabolism positive mode. Using a type of inducible reporter in VM7Luc cells, gain-of-signal activity can be used to understand changes in the reporter gene as they relate to xenobiotic metabolism and the gene ESR1. This assay endpoint, CCTE_Deisenroth_AIME_384WELL_LUC_Active, was analyzed in the positive analysis fitting direction relative to 17beta-estradiol as the positive control in the ERTA assay. To generalize the intended target to other relatable targets, this assay endpoint is annotated to the nuclear receptor intended target family, where the subfamily is steroidal.
The AIME procedure consists of a preparative "pre-stamping" step using a barium chloride/poly-L-lysine (PLL) solution followed by "stamping" the lid in alginate-hepatic S9 (metabolism positive) or alginate-water (metabolism negative) to form microspheres. Once stamping is completed, the AIME lids are placed in duplicate microplates (metabolism positive or negative) containing chemical solutions and incubated for two hours to facilitate metabolic reactions. The conditioned medium, containing parent chemical or metabolites, is then transferred to the cell-based VM7Luc Estrogen Receptor Transactivation Assay (ERTA) for 24 hours. A typical experimental design tests a 10-point concentration series (0.002 - 200 uM) for 8 compounds (96-well format)1 or 32 compounds (384-well format)2 in single technical replicate. AIME assay controls include trans-stilbene (bioactivated control) and ethylparaben (bioinactivated control). ERTA assay plate controls include 17-beta estradiol (positive control) and DMSO (solvent control). Experiments typically comprise a minimum of four experimental replicates (n=4).

[2] = CCTE_Shafer_MEA_dev_firing_rate_mean: CCTE's Neural Network Formation Assay for Mean Firing Rate, Shafer Lab (AID 2284031);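 note: AUC of well mean spike rate recorded on DIV 5 7 9 and 12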;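 for AC50: curve fitted for loss of firing so AC50 reflects decreased mean firing rate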
How it was run: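 Extracellular spike frequency, AUC over DIV 5–12 recordings, in rat cortical neuron MEA cultures dosed from plating; loss direction vs DMSO.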

[3] = CCTE_Shafer_MEA_acute_burst_percentage_mean: CCTE's Neural Acute Assay for Percentage of Spikes in a Burst, Shafer Lab (AID 2284017);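 for AC50: curve fitted for loss of signal so potency reflects decreased burst percentage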
How it was run: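 Well-level mean burst percentage from a 40-min recording after compound (0.03-40 uM) expressed as percent change from a 40-min baseline at 37C. Cultures: primary rat cortical neurons on MEA, dosed on DIV 13 or 15; fitted downward relative to DMSO.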

[4] = CCTE_Shafer_MEA_acute_burst_percentage_std: CCTE's Neural Acute Assay for Standard Deviation of Burst Percentage, Shafer Lab (AID 2284018);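 note: fitted in the negative direction so actives lower burst percentage SD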
How it was run: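 Rat primary cortical neurons on 48-well MEAs, DIV 13 or 15, 37 C. 40-min baseline then 40-min recording with compound (0.03-40 uM); well-level SD of per-electrode burst spike percentage, expressed as percent change from baseline.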

[5] = CCTE_Shafer_MEA_acute_per_network_burst_spike_number_std: CCTE's Neural Acute Assay for Standard Deviation of Number of Spikes in a Network Burst, Shafer Lab (AID 2284020);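 note: fitted for decrease in spike-number SD versus DMSO so actives lower it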
How it was run: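 Rat cortical cultures, DIV 13/15, 37 C; 20-min stabilisation, 40-min baseline, compound 0.03-40 uM, 40-min re-record. Spikes detected at 8x rms noise (300-5000 Hz band-pass). Readout: % change from baseline in per-burst spike-number SD.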

[6] = CCTE_Shafer_MEA_acute_per_network_burst_electrodes_number_mean: CCTE's Neural Acute Assay for Mean Number of Electrodes in a Network Burst, Shafer Lab (AID 2284021);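 note: curves fitted for decreases only so hits reduce electrodes per burst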
How it was run: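 Rat primary cortical neurons on 48-well MEAs, DIV 13 or 15, were treated at 0.03-40 uM. Spikes were detected at 8x rms noise and recorded at 37 C. The mean electrodes per network burst in a 40 min exposure recording was expressed as percent change from a 40 min baseline.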

[7] = CCTE_Shafer_MEA_acute_network_burst_percentage: CCTE's Neural Acute Assay for Percentage of Network Bursts, Shafer Lab (AID 2284022);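 note: curves fitted for loss so actives lower network burst percentage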
How it was run: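 Rat primary cortical neuron networks on 48-well MEA plates, DIV 13 or 15, treated acutely with compound (0.03-40 uM, at least three wells). Percent of spikes within network bursts compared between 40-min recordings before and during exposure at 37 C, expressed as percent change.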

[8] = CCTE_Shafer_MEA_acute_cross_correlation_area: CCTE's Neural Acute Assay for Area of Cross Correlation, Shafer Lab (AID 2284024);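 note: curves fitted for loss of cross-correlation area so actives lower synchrony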
How it was run: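 Rat primary cortical neurons on 48-well MEA, DIV 13 or 15; compounds 0.03-40 uM. Baseline and post-exposure 40 min recordings at 37 C; percent change in area under pooled inter-electrode cross-correlation near zero lag, relative to DMSO.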

[9] = CCTE_Shafer_MEA_acute_cross_correlation_HWHM: CCTE's Neural Acute Assay for Cross Correlation at Half Width at Half Maximum, Shafer Lab (AID 2284026);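 note: percent change per well from pre-dose baseline in spike cross-correlogram half width; hits are a decrease in cross-correlogram half width relative to DMSO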
How it was run: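 Rat primary cortical neurons on 48-well MEA plates; 40-min baseline and 40-min post-exposure recordings at 37 C on DIV 13 or 15, compounds 0.03-40 uM. Spikes detected at 8x rms noise; percent change in cross-correlogram HWHM per well vs baseline.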

[10] = CCTE_Shafer_MEA_acute_synchrony_index: CCTE's Neural Acute Assay for Synchrony, Shafer Lab (AID 2284027);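 note: network synchrony index of spontaneous spiking in primary rat cortical neurons on MEAs; fitted for loss of signal so actives lower synchrony relative to DMSO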
How it was run: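 Acute exposure of rat primary cortical neurons (DIV 13 or 15) at 0.03-40 uM. Synchrony index, 40 min before vs after, as % change relative to DMSO control.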

Measured: AC50

O=C(O)COc1ccc(Cl)cc1
inactive: [1]

FC(F)OCC(F)(F)C(F)(F)F
inactive: [2]

CCCCCCCCCCCCc1cccc(S(=O)(=O)O)c1
not listed: [1] | [2]
inactive: all other assays above

OC(Cc1ccccc1Cl)(Cn1[nH]cnc1=S)C1(Cl)CC1 (configuration not stated)
active: [2] 20.8 µM

Cc1ccccc1OP(=O)(Oc1ccccc1C)Oc1ccccc1C
active: [3] 26.3 µM | [4] 24.2 µM | [9] 23.1 µM | [10] 28.1 µM
not listed: [1]
inactive: all other assays above

Oc1ccc(Cc2ccc(O)cc2)cc1
active: [8] 0.00164 µM
not listed: [1] | [2]
inactive: all other assays above

N#CCC#N
inactive: [1]

N#Cc1cccnc1
not listed: [2]
inactive: all other assays above

CC1(C)[C@H](C(=O)O[C@H](C#N)c2cccc(Oc3ccccc3)c2)[C@@H]1/C=C(\Cl)C(F)(F)F
inactive: [4] | [2]
active: [3] 0.841 µM | [5] 0.427 µM | [6] 0.818 µM | [7] 0.551 µM | [8] 0.0359 µM | [9] 23.7 µM | [10] 0.45 µM

CCCCOC(=O)COC(=O)c1ccccc1C(=O)OCCCC
active: [8] 0.0115 µM
not listed: [1] | [2]
inactive: all other assays above

Cc1cc(Cl)ccc1OC(C)C(=O)O (configuration not stated)
inactive: [1]

CNC(=O)CSP(=O)(OC)OC
inactive: [2]

CC(F)(F)CC(F)(F)F
inactive: [2]

CN(C)C(=S)S
not listed: [1] | [2]
inactive: all other assays above

CC(=O)C(F)(F)C(F)(F)F
inactive: [2]

Cc1cc(C(F)(C(F)(F)F)C(F)(F)F)ccc1NC(=O)c1cccc(I)c1C(=O)NC(C)(C)CS(C)(=O)=O
active: [3] 5.38 µM | [9] 4.61 µM | [10] 5.74 µM
not listed: [1]
inactive: all other assays above

CCOc1ccc(N)cc1
inactive: [1]

CCN(CCO)CCO
inactive: [1]

CS(=O)(=O)c1ccc(C(=O)C2C(=O)CCCC2=O)c(Cl)c1COCC(F)(F)F
not listed: [1]
inactive: all other assays above

C=CCOC(F)(C(F)(F)F)C(F)(F)F
inactive: [2]

O=S(=O)(F)C(F)(F)C(F)(F)C(F)(F)C(F)(F)F
inactive: [2]

CCOCn1c(-c2ccc(Cl)cc2)c(C#N)c(Br)c1C(F)(F)F
active: [2] 3.01 µM

O=C(Cc1ccccc1)OCCc1ccccc1
not listed: [1] | [2]
inactive: all other assays above

C=CC(F)(C(F)(F)F)C(F)(F)C(F)(F)F (configuration not stated)
inactive: [2]

NC(=O)c1ccc(N)nc1
active: [2] 9.03 µM

CNC(=O)O/N=C/C(C)(C)S(C)(=O)=O
inactive: [1]

CC(C)(C)c1ccccc1O
active: [3] 20 µM | [4] 31.8 µM | [9] 20 µM | [10] 20 µM
inactive: [5] | [6] | [7] | [8]

Oc1cc(Cl)c(Cl)cc1Cl
inactive: [5] | [6] | [7] | [8]
active: [3] 36.5 µM | [4] 32.6 µM | [9] 30.2 µM | [10] 30.5 µM

CC(C)[C@@H](Nc1ccc(C(F)(F)F)cc1Cl)C(=O)OC(C#N)c1cccc(Oc2ccccc2)c1 (some centres not stated)
inactive: [9] | [2]
active: [3] 0.62 µM | [4] 1.28 µM | [5] 0.289 µM | [6] 0.31 µM | [7] 0.564 µM | [8] 0.534 µM | [10] 0.403 µM

OCCCCO
not listed: [1] | [2]
inactive: all other assays above

Clc1cccc(Cl)c1Cl
not listed: [1] | [2]
inactive: all other assays above
